Measured values published in PubChem BioAssay AID1159580 (chemical genetic matrix, 2015).
Values joined by “and” are separate entries in the source; they are usually repeats but may differ in a detail not shown here. Identical values can stand only once. The campaign covered roughly 5,500 compounds. About 2,000 (36%) were called active. About 18% were inconclusive and are not listed. Cut-off read from the data, not from the text of the source: active = normalized growth mostly below about 0.91 (no sharp cut-off); inconclusive = no clear call, values can overlap the other calls; inactive = mostly above about 0.92. Some of the results follow.

Test: chemical genetic growth profiling, strain panel (AID 1159580);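 note: tested at 20 µM; growth read once vehicle control cultures reached saturation at 30 °C; 1 = growth at the plate median or of vehicle wells; lower values mean less growth of the strain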
Conditions: S. cerevisiae deletion strains, growth OD

Measured: normalized growth

CN(C)C(=O)Oc1ccc[n+](C)c1
inactive: locus YAL021C, strain ccr4, active compounds read low 1 | locus YAL026C, strain drs2, active compounds read low 1.01 | locus YAL030W, strain snc1, active compounds read low 0.998 | locus YAL040C, strain CLN3, active compounds read low 0.966 | locus YBL061C, strain skt5, active compounds read low 0.999 | locus YBR009C, strain hhf1, active compounds read low 0.996 | locus YBR021W, strain FUR4, active compounds read low 1.02 | locus YBR023C, strain chs3, active compounds read low 1 | locus YBR171W, strain sec66, active compounds read low 1 | locus YBR229C, strain ROT2, active compounds read low 1.02 | locus YBR231C, strain swc5, active compounds read low 1.03 | locus YBR279W, strain paf1, active compounds read low 1 | locus YCL011C, strain gbp2, active compounds read low 0.998 | locus YCL016C, strain dcc1, active compounds read low 1.01 | locus YCL029C, strain bik1, active compounds read low 1.02 | locus YCL061C, strain MRC1 (second series), active compounds read low 0.992 | locus YCL061C, strain MRC1, active compounds read low 1.01 | locus YCL069W, strain vba3, active compounds read low 1 | locus YCR088W, strain abp1, active compounds read low 1 | locus YDL005C, strain med2, active compounds read low 1 | locus YDL035C, strain GPR1, active compounds read low 1.03 | locus YDL040C, strain nat1, active compounds read low 1 | locus YDL074C, strain BRE1, active compounds read low 1 | locus YDL101C, strain DUN1, active compounds read low 1.01 | locus YDL134C, strain PPH21, active compounds read low 1.03 | locus YDL185W, strain tfp1, active compounds read low 1.01 | locus YDL192W, strain arf1, active compounds read low 1.02 | locus YDR001C, strain nth1, active compounds read low 1 | locus YDR069C, strain doa4, active compounds read low 1 | locus YDR101C, strain arx1, active compounds read low 1.02 | locus YDR137W, strain rgp1, active compounds read low 1.03 | locus YDR159W, strain sac3, active compounds read low 1 | locus YDR162C, strain NBP2, active compounds read low 1.02 | locus YDR195W, strain ref2 0.99 | locus YDR297W, strain sur2, active compounds read low 0.999 | locus YDR318W, strain mcm21, active compounds read low 1.02 | locus YDR334W, strain swr1, active compounds read low 1 | locus YDR335W, strain msn5, active compounds read low 0.996 | locus YDR363W, strain ESC2, active compounds read low 0.885 | locus YDR388W, active compounds read low 1.02 | locus YDR392W, strain spt3, active compounds read low 0.996 | locus YDR502C, strain sam2, active compounds read low 1.02 | locus YEL003W, strain gim4, active compounds read low 0.993 | locus YEL037C, strain rad23, active compounds read low 0.991 | locus YEL061C, strain CIN8 (second series), active compounds read low 0.993 | locus YEL061C, strain CIN8, active compounds read low 1.01 | locus YER002W, strain NOP16, active compounds read low 1.01 | locus YER015W, strain faa2, active compounds read low 0.989 | locus YER016W, strain bim1, active compounds read low 1 | locus YER110C, active compounds read low 1.03 | locus YER111C, strain swi4, active compounds read low 1.02 | locus YER155C, strain BEM2 (second series), active compounds read low 0.994 | locus YER155C, strain BEM2, active compounds read low 1.02 | locus YER167W, strain BCK2, active compounds read low 1.02 | locus YFR010W, strain ubp6, active compounds read low 1.01 | locus YGL078C, strain dbp3, active compounds read low 1.01 | locus YGL086W, strain mad1, active compounds read low 1 | locus YGL167C, strain pmr1, active compounds read low 1.01 | locus YGL173C, strain kem1, active compounds read low 1.01 | locus YGL227W, strain vid30, active compounds read low 1.01 | locus YGL240W, strain doc1, active compounds read low 1.01 | locus YGL248W, strain PDE1, active compounds read low 1 | locus YGL253W, strain hxk2, active compounds read low 1 | locus YGR135W, strain pre9, active compounds read low 1.05 | locus YGR229C, strain SMI1, active compounds read low 1.01 | locus YGR252W, strain gcn5, active compounds read low 1.01 | locus YHR013C, strain ard1, active compounds read low 1.01 | locus YHR027C, strain rpn1, active compounds read low 1.01 | locus YHR030C, strain SLT2, active compounds read low 1.02 and 1.01 | locus YHR079C, strain IRE1 (second series), active compounds read low 1.01 | locus YHR079C, strain IRE1, active compounds read low 1 | locus YHR094C, strain hxt1, active compounds read low 1.02 | locus YHR129C, strain ARP1, active compounds read low 1.01 | locus YHR142W, strain chs7, active compounds read low 0.994 | locus YHR200W, strain rpn10, active compounds read low 1.02 | locus YIL066C, strain RNR3, active compounds read low 1.02 | locus YIL073C, strain SPO22, active compounds read low 1.06 | locus YIL125W, strain kgd1, active compounds read low 1.02 | locus YIR030C, strain dcg1, active compounds read low 1.02 | locus YJL092W, strain hpr5, active compounds read low 1.02 | locus YJL095W, strain BCK1 (second series), active compounds read low 1.01 | locus YJL095W, strain BCK1, active compounds read low 0.994 and 1.04 | locus YJL115W, strain asf1, active compounds read low 0.993 | locus YJL129C, strain trk1, active compounds read low 1.01 | locus YJL134W, strain LCB3, active compounds read low 1.01 | locus YJL154C, strain vps35, active compounds read low 0.995 | locus YJL164C, strain tpk1, active compounds read low 1 | locus YJL166W, strain qcr8, active compounds read low 0.996 | locus YJL168C, strain set2, active compounds read low 1.01 | locus YJL187C, strain SWE1 (second series), active compounds read low 1 | locus YJL187C, strain SWE1, active compounds read low 1 | locus YJR043C, strain POL32, active compounds read low 1 | locus YJR066W, strain TOR1, active compounds read low 0.966
